Compound activity (PubChem BioAssay)
Only some compounds are listed: those with a hit (about 1.6% of all), similar ones and a draw of the others.
IMPase inh = cell-permeable inhibitors of inositol monophosphatase (IMPase). P97697. CHO-M1 cells, IP1 accumulation, HTRF TR-FRET ratio. inhibition (IP1 accumulation), % at 46.1 µM. 120,000 tested, under 10 active. AID 901; active = well fitted curve in the direction sought with a large enough effect in the signal ratio, not every such curve was filed as active; inconclusive = small, poorly fitted or top-dose-only effect, or a change in a side signal; inactive = no such curve, though single readings can be large or run the other way; the % refers to the signal ratio;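 also: cells stimulated with carbachol in lithium chloride buffer; plate controls were DMSO basal wells for no effect and reference inhibitor wells for full effect; higher means more IMPase inhibition seen as more IP1 and lower FRET ratio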
Target sequence (P97697 whole entry, looked up): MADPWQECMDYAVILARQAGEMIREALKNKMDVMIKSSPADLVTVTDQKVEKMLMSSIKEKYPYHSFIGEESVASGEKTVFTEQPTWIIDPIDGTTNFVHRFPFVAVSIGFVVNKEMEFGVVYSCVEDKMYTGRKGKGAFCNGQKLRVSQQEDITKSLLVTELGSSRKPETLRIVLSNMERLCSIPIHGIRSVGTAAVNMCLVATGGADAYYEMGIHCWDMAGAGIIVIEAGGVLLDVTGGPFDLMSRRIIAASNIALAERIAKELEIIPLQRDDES
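In this qHTS, compounds (final up to 46 uM) act on CHO-M1 cells that are then activated through the M1 receptor with carbachol, in pH 7.4 buffer containing 50 mM LiCl, for 30 min. IP1 accumulation is quantified by the IP-One immunoassay.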
NPSR antag = antagonists of human neuropeptide S receptor cAMP signaling; CHO-NPSR cells, cAMP TR-FRET, antagonist mode; Q6W5P4; 220,000 compounds, 1% hits; AID 1461; Potency, µM (titrated, usually from 38.3 µM), without a hit: at the top dose activity change, negative = inhibition, hits mostly inhibitors; also: potency is read from the fitted curve at half-maximal effect; % is scaled to controls: 0 for no effect and ±100 for the full control effect; nearly all actives have a fitted effect of over 50% in size
Target sequence (Q6W5P4 whole entry, looked up): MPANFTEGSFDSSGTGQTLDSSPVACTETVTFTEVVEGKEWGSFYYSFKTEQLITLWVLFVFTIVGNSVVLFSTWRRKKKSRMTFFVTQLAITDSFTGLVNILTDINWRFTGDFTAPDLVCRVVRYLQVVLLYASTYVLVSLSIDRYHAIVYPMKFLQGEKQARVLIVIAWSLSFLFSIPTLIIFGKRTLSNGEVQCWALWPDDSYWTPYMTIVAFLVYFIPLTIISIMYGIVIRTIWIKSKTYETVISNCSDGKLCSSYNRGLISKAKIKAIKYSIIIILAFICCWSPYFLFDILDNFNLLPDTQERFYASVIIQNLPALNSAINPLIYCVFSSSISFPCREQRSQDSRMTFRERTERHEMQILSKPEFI
IMPase Li inh = IMPase inhibition in cells with lithium potentiation; 210,000 compounds, 0.35% hits; CHO-M1 cells, IP1 TR-FRET (IP-One), carbachol + lithium; Potency, µM (top dose mostly 59.4 µM), for the others: at the highest dose activity, negative = IMPase inhibition, hits mostly inhibitors;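 also: IP1 builds up when IMPase is blocked and the TR-FRET signal falls; potency is read from the fitted curve at half-maximal effect; plate controls were basal vehicle for no effect and high inhibitor control for full effect; nearly all actives have a fitted effect of over 50% in size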
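Test compounds were applied to CHO-M1 cells previously cultured for 16–30 h at 2000 per well. A small lithium amount accompanied them; after 30 min at 37C, IP1 was quantified by TR-FRET.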
LMNA splice mod = modulators of lamin A splicing; HeLa LMNA splicing GFP/RFP minigene ratio, 48 h; Potency, µM (doses to about 46.1 µM), inactives show at the top dose ratio change, negative = inhibition, hits mostly inhibitors; 200,000 compounds, 0.01% hits; AID 1487; active = well fitted inhibition curve with a large enough effect in the signal ratio, with a control signal flat, not every such curve was filed as active; inconclusive = small, poorly fitted or top-dose-only effect, or effect the other way, or a change in a side signal; the % refers to the signal ratio; also: potency is read from the fitted curve at half-maximal effect; % is scaled to controls: 0 for no effect and ±100 for the full control effect
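S3 HeLa cells stably expressing lamin A-EGFP splicing minigene plus DsRed2, 600 cells/well, 48 h compound exposure at 37C. Laser-scanning cytometry; analysed as GFP (500-530 nm)/RFP (575-640 nm) total intensity ratio; 0.5% DMSO vehicle.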
HTT aggregate = reduces HttQ103-GFP aggregates in PC12 cells | PC12 HttQ103-GFP aggregates, Acumen cytometry, 40 h | Potency, µM (doses to about 46.1 µM), inactives show at the top dose activity change, negative = inhibition, usual class: inhibitors | 220,000 compounds, 1.1% hits | AID 1688; also: potency is read from the fitted curve at half-maximal effect; % is scaled to controls: 0 for no effect and ±100 for the full control effect; nearly all actives have a fitted effect of over 60% in size
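Multiplexed with ATP-based cell death, this channel scores GFP aggregates in PC12 cells expressing inducible HTTex1-Q103-GFP. Induction used 100 nM tebufenozide; compounds were tested in concentration series.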
HTT cytoprotect = protects HTT-Q103 PC12 cells, measured by ATP; PC12 HTT-Q103 induced, cytoprotection, ATP luminescence, 40 h; Potency, µM (doses to about 56.4 µM), without a hit: cytoprotection (ATP increase), hits mostly activators; 230,000 compounds, 0.14% hits; AID 1471; also: potency is read from the fitted curve at half-maximal effect; % of control where 0% means no effect; nearly all actives have a fitted effect of over 45% in size
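PC12 cells with ecdysone-inducible HTT exon 1 Q103-GFP, induced with 100 nM tebufenozide and co-treated with library compounds in a dose series (1536-well, 1500 cells/well). Cytoprotection read as ATP content by ATPlite luminescence.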
* hit, by the source's call; ? = inconclusive; . = no result given; [ ] = another dose, or the depositor's remark. Unless noted, calls follow the shape of the dose curve; as a rule, active = well fitted curve in the direction sought with a large enough effect; inconclusive = small, poorly fitted or top-dose-only effect, or another doubt; inactive = no such curve, though single readings can be large; an effect the other way counts as inactive or inconclusive.

SMILES	IMPase inh	NPSR antag	IMPase Li inh	LMNA splice mod	HTT aggregate	HTT cytoprotect
CSc1nc2nc3c(cn2n1)C(=O)CC(c1ccccc1)C3 (stereo not given)	8	-8%[46.1 µM]	2%[38.3 µM]	6%	8%	2%
O=C(C1CCC(CNS(=O)(=O)c2cccc3nsnc23)CC1)N1CC=C(c2ccccc2)CC1 (stereo not given)	18	-29%[46.1 µM]	15%[38.3 µM]	3%	8.9µM*	-36%
O=C1OC(=O)[C@@H]2[C@@H]1[C@@H]1CC[C@H]2O1	-5	.	.	.	.	-75%
COc1ccc2nc(NCN3C(=O)c4ccccc4C3=O)sc2c1	.	.	-6%	.	.	-7%[10 µM]
O=C1CC(c2ccccc2)Cc2nc3nc(C(F)(F)F)nn3cc21 (stereo not given)	7	15%[46.1 µM]	29%[38.3 µM]	1%	13µM*	-7%
CC1CCC2C(=O)N3C(CCC(C)C3c3ccccc3Br)C(=O)N2C1c1ccc(C#CCN(C)C)cc1 (stereo not given)	.	.	.	.	.	0%[10 µM]
COc1ccc(C2CC(C(F)(F)F)n3nc(C(=O)NCc4c(C)nn(C)c4C)c(Cl)c3N2)cc1 (stereo not given)	-4	-15%[46.1 µM]	53%[38.3 µM]	?	8.9µM*	-12%
COc1ccc(Br)cc1C(C[N+](=O)[O-])c1c(N)n(C)c(=O)n(C)c1=O (stereo not given)	.	-51%	.	.	4µM*	-79%[10 µM]
O=C(N/N=C/c1ccccc1)c1c(O)c2ccccc2[nH]c1=O	2	?	3%	-9%	22µM*	12%[10 µM]
CCOc1ccc(-c2c(C)nn3c(-c4ccccc4)c(C(=O)NCCOC)cnc23)cc1OCC	.	.	.	4%[46 µM]	.	.
Cc1nc2sccc2c(=O)n1N	.	3%	1%	.	-22%	3.5µM*
O[C@@H](c1cc(-c2ccccc2)nc2c1ccc1ccccc12)C1CCCCN1 (stereo not given in full)	.	.	-5%	.	.	.
Cc1ncc([N+](=O)[O-])n1Cc1ccccc1	.	5%	-2%	-9%	-12%	22%[10 µM]
CC1CN(S(=O)(=O)c2ccc(C(=O)Nc3nnc(-c4ccccn4)o3)cc2)CC(C)O1 (stereo not given)	.	2%	-6%	11%[9.22 µM]	-8%	-23%
Cc1ccc2[nH]c3c(N4CCN(Cc5ccccc5)CC4)ncnc3c2c1	6	13µM*	32%[38.3 µM]	?	?	-102%
CN1CCN(C2=CC3=CC(=C(C#N)C#N)CCC3CC2)CC1 (stereo not given)	.	-48%	64%	.	0.32µM*	-12%
COc1ccccc1C(=O)Nc1nnc(-c2ccc3c(c2)CCCC3)o1	2	-12%[46.1 µM]	7%[38.3 µM]	-25%	20µM*	-37%
CC[C@@H](CS(=O)(=O)O)[N+](=O)[O-]	.	.	-2%	.	.	0%[10 µM]
Oc1ccc(/C=N/Nc2nccnc2Cl)c(O)c1	8	-20%[46.1 µM]	47%[38.3 µM]	?	-30%[9.22 µM]	0%
CC(=O)c1ccc(NC(=O)CSc2nnc(Cn3cnc4ccccc43)o2)cc1	.	-9%	14%	21%[46 µM]	-2%[9.22 µM]	2%[10 µM]
CCOC(=O)C1=C(SCC)c2cc3c(n2C1=O)CCCC3	35	13µM*	21%	?	31%	4%[10 µM]
Cc1cc(C)c[n+](C2=C([O-])c3ccccc3C(=O)/C2=N\S(=O)(=O)c2cccs2)c1	12	19%	4%	?	-11%	-6%[1.9 µM]
CC1(C)S[C@@H]2[C@H](C(=O)O)N=C(Cc3ccccc3)N2[C@H]1C(=O)O	.	.	10%	.	.	-3%[10 µM]
CN(c1cccc(Cl)c1)S(=O)(=O)c1cccc(C(=O)Nc2nc3ccccc3[nH]2)c1	8	?	10%	?	20µM*	7%[1.9 µM]
CCN(CC)CCOCCOC(=O)C(CC)(CC)c1ccccc1 (tested in a mixture with another compound)	.	.	.	?	9%	-28%
SMILES	IMPase inh	NPSR antag	IMPase Li inh	LMNA splice mod	HTT aggregate	HTT cytoprotect
CCCn1nc2cc(C(=O)NCC34CC5CC(CC(C5)C3)C4)ccc2c1OCC	11	-27%[46.1 µM]	15%[38.3 µM]	15%	32µM*	-29%
C=C(CC[C@@H](C)[C@H]1CCC2[C@]1(C)CC[C@]13C[C@@]14CCC(OC(=O)/C=C/c1ccc(O)c(OC)c1)C(C)(C)[C@@H]4CC[C@@]23C)C(C)C (stereo not given in full)	.	.	.	.	17%	-8%
CCn1c(=O)n(CCOC)c(=O)c2c3c(sc21)CCCC3	-5	-10%[46.1 µM]	1%	-6%	?	9%[1.9 µM]
O=C(COC(=O)C1CC1)c1c[nH]c2ccccc12	3	-10%[46.1 µM]	12%[38.3 µM]	-17%	0.032µM*	.
CCCCOC(=O)CCc1nc2ccccc2[nH]c1=O	-8	-15%[46.1 µM]	19%[38.3 µM]	-4%	8%	-9%
Cc1ccc(-n2c(O)c(C=Nc3ccccc3-c3n[nH]c(=S)[nH]c3=O)c3ccccc3c2=O)cc1C	.	1.3µM*	6%	.	5%	.
CC(=NCC(=O)O)c1ccccc1	.	.	-9%	.	.	-2%[10 µM]
Cc1ccccc1OCC(=O)Nc1sc(C(=O)Nc2cccc(C)c2C)c(C)c1C#N	?	4µM*	1µM*	1%	14%	-1%
CCCC(=O)N1CCN(c2ccc(NC(=O)c3ccc([N+](=O)[O-])o3)cc2)CC1	.	7.9µM*	-14%	.	22µM*	-73%
O=Cc1sc(N2CCOCC2)nc1-c1ccccc1	.	-31%	14µM*	.	-5%	-14%
CCOc1ccccc1N1CCN(Cc2cccc(OC)c2O)CC1	4	-3%[46.1 µM]	1%[38.3 µM]	2%	-17%	17%
CC1=CC(=O)C(C(C)C)=C/C1=N/OS(=O)(=O)c1ccccc1	.	4µM*	.	.	-33%[9.22 µM]	-63%[10 µM]
Cc1cc(C)c2c(N)c3cccc(C)c3nc2n1	.	-14%	14%	?	13µM*	.
CCNC(=S)Nc1scc(-c2ccccc2)c1C(=O)OCC	.	-56%	?	?	14µM*	.
COC(=O)c1cc(=O)c(O)c2c(O)c(O)ccc2c1	.	.	31%	?	.	.
O=Cc1ccc(-n2nncc2-c2ccc([N+](=O)[O-])cc2)cc1	.	-12%	11%	2%[46 µM]	-13%[9.22 µM]	-6%[10 µM]
COc1ccc(-c2csc(NC(=S)NC(=O)/C=C/c3ccco3)n2)cc1Br	.	?	.	?	-18%[9.22 µM]	-51%[10 µM]
O=C(N/N=C/c1cc(Br)ccc1O)c1ccccc1Cl	.	-39%	-13%	?	4µM*	.
Cn1cc(O)nc1NC(=O)Nc1cccc(Cl)c1	.	.	.	.	-13%	5%
